Screening data (PubChem BioAssay)
TRPML1 inh: qHTS for Inhibitors of the Human Mucolipin Transient Receptor Potential 1 (TRPML1); Mucolipin-1 (Homo sapiens), Q9GZU1; TRPML1-inducible cells, Ca2+ dye fluorescence, FDSS; hits give low values; inhibition of EC80 agonist-evoked calcium signal; activity change, negative = inhibition, % (test concentration not listed); 390,000 tested, 0.02% active; AID 624415, 2012; in the data active = activity change below about -50%; inconclusive = between about -30% and that limit;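 also: stimulus is agonist 54-4 at its EC80 concentration; % is scaled to controls: 0 for no effect and ±100 for the full control effect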
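Calcium fluorescence in TRPML1-DL cells induced overnight with Tet: a 110 s read after compound pin addition, then a 110 s antagonist read after challenge with 54-4 at 4 uM final (EC80).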
TRHR PAM: qHTS for Small Molecule Agonists and Allosteric Enhancers of Human TRH Receptor: Primary Screen for Enhancers. Thyrotropin-releasing hormone receptor (Homo sapiens), P34981. TRHR cells, fluo-8 calcium fluorescence, EC20 TRH enhancement. enhancement, % at 2 µM. 360,000 tested, 0.66% active. AID 493056, 2011; in the data active = enhancement above about 30%; also: 0% is about no effect
Target sequence (P34981 whole entry, looked up): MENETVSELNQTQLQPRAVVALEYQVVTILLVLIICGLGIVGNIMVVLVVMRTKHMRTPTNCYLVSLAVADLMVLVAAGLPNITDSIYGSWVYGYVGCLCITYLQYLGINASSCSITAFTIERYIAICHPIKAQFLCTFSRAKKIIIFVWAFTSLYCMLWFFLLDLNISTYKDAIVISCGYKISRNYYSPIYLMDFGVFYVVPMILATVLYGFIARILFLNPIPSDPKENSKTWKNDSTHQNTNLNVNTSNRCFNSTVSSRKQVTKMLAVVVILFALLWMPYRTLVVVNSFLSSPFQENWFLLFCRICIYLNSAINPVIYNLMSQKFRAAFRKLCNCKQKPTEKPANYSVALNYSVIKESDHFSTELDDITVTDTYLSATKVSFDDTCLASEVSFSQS
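TRHR-expressing cells loaded with fluo-8 calcium dye were read kinetically (ex 480/em 530) during compound addition, then stimulated with an EC20 of TRH (10 nM final). Enhancement of the Gq-mediated intracellular calcium response was scored.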
TRHR agonist: qHTS for Small Molecule Agonists and Allosteric Enhancers of Human TRH Receptor: Primary Screen for Agonists; Thyrotropin-releasing hormone receptor (Homo sapiens), P34981; TRHR cells, calcium flux fluo-8, FDSS agonist mode; activation, % at 2 µM; 360,000 tested, 0.18% active; AID 493084, 2011; in the data active = activation above about 30%; also: 0% is about no effect
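Agonist-mode FDSS calcium read (Ex 480/Em 530, 1 s cycles) in 1536-well TRHR cells with fluo-8 dye, after 10-cycle baseline and 23 nL compound addition; TRH at EC20 (10 nM final) added afterwards for the enhancer phase.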
TSG101-PTAP inh: qHTS Assay for Iinhibitors of HIV-1 Budding by Blocking the Interaction of PTAP/TSG101; 340,000 tested, under 10 active; AID 493005, 2010; Potency, µM (highest dose often 115 µM), without a hit: top-dose activity change, negative = inhibition, actives largely listed as inhibitors; Fluorescence polarization, FITC-PTAP peptide / Tsg101 binding; Tumor susceptibility gene 101 protein (Homo sapiens), Q99816; active = well fitted inhibition curve with a large enough effect in the main read-out, with a control signal flat, not every such curve was filed as active; inconclusive = small, poorly fitted or top-dose-only effect, or effect the other way, or a change in a side signal; inactive = no such curve, though single readings can be large or run the other way; also: potency is read from the fitted curve at half-maximal effect; % of control where 0% means no effect
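Compounds were pin-transferred onto Tsg101 binding domain (10 uM final) in HEPES pH 7.5 buffer, then FITC-PTAP peptide was added at 50 nM final. After 20 min at RT, polarization reported peptide displacement across a qHTS concentration series.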
TRPML1 agonist: qHTS for Agonists of the Human Mucolipin Transient Receptor Potential 1 (TRPML1); activation, % (no concentration beside the values); TRPML1-expressing cells, Ca2+ dye fluorescence, FDSS; 410,000 tested, 0.12% active; Mucolipin-1 (Homo sapiens), Q9GZU1; in the data active = activation above about 50%; inconclusive = mostly about 30% to 49%; also: 0% is about no effect
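Calcium fluorescence on an FDSS kinetic reader gave the read-out. Tet-induced TRPML1-DL cells were plated overnight, dye-loaded (Ca8 with quencher, 45-90 min, room temperature, dark), then read 110 s after compound addition, and again 110 s after 4uM final 54-4 (EC80).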
An asterisk follows results filed as active; ? = inconclusive; nt = no result given. The list is not random: actives were taken first. Their share in the collection is about 0.81%.

SMILES	TRPML1 inh	TRHR PAM	TRHR agonist	TSG101-PTAP inh	TRPML1 agonist
CCCCCCCCCC[n+]1ccc(/C=C/c2c(C)[nH]c3ccccc23)cc1	nt	nt	nt	nt	123*
S=c1[nH]c(-c2ccccc2)cn1/N=C/c1cccc2ccccc12	-9	34*	1	3%	2
O=C(O)c1ccc(NC(=S)NC(=O)c2cncc(Br)c2)cc1	4	34*	1	1%	-1
COc1ccc2cc(-c3[nH]ncc3CN3CCCN(c4ccccc4)CC3)ccc2c1	11	31*	0	-3%	2
Cc1ccc(/C(N)=N/OC(=O)C23CC4CC(CC(C4)C2)C3)cc1	-3	1	0	-7%	3
C=CC(=O)N1CCC[C@@H](n2nc(-c3ccc(Oc4ccccc4)cc3)c3c(N)ncnc32)C1	nt	nt	nt	nt	1
N#C/C(=C/c1ccc(N2CCOCC2)o1)C(=O)Nc1ccccc1	-17	10	90*	?	83*
CN1CCc2c(sc(NC(=O)CSc3ccccc3)c2-c2nc3ccccc3s2)C1	-12	-19	115*	nt	59*
Cc1cc2ccccc2cn1	nt	nt	nt	nt	0
COc1cccc(N2CCN(c3ncnc4c3c(-c3ccccc3)cn4-c3ccc(F)cc3)CC2)c1	7	-5	0	nt	3
COc1cc2nc(N3CCCN(C)CC3)nc(NC3CCN(C)CC3)c2cc1OC	nt	nt	nt	nt	2
COc1ccc(-c2ccc3c(c2)S(=O)(=O)c2cccc(C(=O)NC4CC4)c2C3=O)cc1OC	-1	40*	0	20%	-1
Cc1cc2c(s1)c1cnn(Cc3c(F)c(F)c(C(F)(F)F)c(F)c3F)c(=O)c1n2C	nt	1	0	nt	nt
COc1ccccc1Oc1coc2c(CN3CCOCC3)c(O)ccc2c1=O	9	37*	0	0%	0
O=S(=O)(c1ccccc1)c1nc(-c2cccc(Cl)c2)oc1NCc1ccccc1	6	-1	-1	nt	0
NC(=O)c1ccc(Oc2ccc(Cl)c3ccccc23)c([N+](=O)[O-])c1	18	31*	0	-3%	1
C=C[C@@H]1c2cc(C)ccc2N(S(=O)(=O)c2ccc(C)cc2)[C@H](c2ccc(C(C)(F)F)cc2)C1(C#N)C#N	nt	nt	nt	nt	51*
CCCCN(Cc1cc2cc(C)ccc2[nH]c1=O)C(=O)c1ccccn1	-7	30*	0	-3%	0
O=C(C[n+]1cccc(I)c1)c1ccc(F)cc1	nt	nt	nt	nt	0
COc1ccc(C(CC(=O)O)NC(=O)C2CCCCC2)cc1 (configuration not stated)	-5	39*	0	-6%	-1
O=[S+]([O-])(c1ccc2c(c1)OCCO2)N1CCN([S+](=O)([O-])c2c(F)cc(Br)cc2F)CC1	nt	-2	0	nt	nt
Cc1nnsc1C(=O)N/N=C/c1ccc2ccccc2c1O	-12	15	65*	3%	?
COc1nc2c(s1)C(=O)NCCC2	-28	-3	0	-1%	0
COc1ccc(-c2ncn(CCC#N)c2[N+](=O)[O-])cc1	12	33*	-1	-1%	0
Cc1ccc(-n2ncc3c2CC(C)(C)CC3NC(=O)CCN2CCCO2)cc1 (configuration not stated)	-13	-4	1	1%	0
SMILES	TRPML1 inh	TRHR PAM	TRHR agonist	TSG101-PTAP inh	TRPML1 agonist
O=[N+]([O-])c1cccnc1N1CCOCC1	24	4	0	-3%	1
CC(C)(C)c1ccc(OCc2ccc(C(=O)Nc3cccnc3)o2)cc1	5	38*	-1	2%	1
COc1ccc(Br)cc1S(=O)(=O)N1CCN(S(=O)(=O)c2ccc3c(c2)OCCO3)CC1	nt	0	0	nt	nt
CN1C(=O)CSC1=Nc1ccc(Br)cc1	39	1	0	-2%	1
CC[N+](C)(C)c1ccc(/C=C/c2ccncc2)cc1	nt	nt	nt	nt	7
COc1cc2c(cc1OC)C(C(=O)Nc1cccc(C)n1)C(c1cccnc1)N(C)C2=O (configuration not stated)	3	5	0	-6%	0
O=C(Cc1ccccc1Cl)NO	nt	nt	nt	nt	0
COc1ccc(NCc2cc3cc4c(cc3n(CC(=O)Nc3ccc(F)cc3F)c2=O)OCO4)cc1	-28	35*	10	nt	15
c1ccc2sc(NCC3CCCO3)nc2c1 (configuration not stated)	3	4	0	-2%	0
CC(C)CN(C(=O)c1cccc(F)c1)c1c(N)n(CC(C)C)c(=O)[nH]c1=O	-1	-6	1	1%	0
O=C1/C(=C\c2ccc(O)cc2)SC(=S)N1/N=C/c1ccc(O)cc1	-3	10	52*	5%	23
Cc1ccc(CNC(=O)c2ccc(-n3c(C)cc4c3CCCC4)cc2)cc1	-11	31*	0	nt	1
Cc1ccccc1N(C(=O)c1csnn1)C(C(=O)NC1CCCCC1)c1ccncc1 (configuration not stated)	6	32*	-1	-11%	-1
COc1ccc(Cl)cc1S(=O)(=O)Nc1cccc(-c2ccc(N3CCCC3)nn2)c1	0	-4	0	nt	0
CC(CC(=O)NCc1ccc(Cl)cc1)c1ccccc1 (configuration not stated)	nt	34*	0	-11%	nt
CNc1c(Br)cc(C(O)C2=CCc3ccccc32)cc1Br (configuration not stated)	nt	nt	nt	nt	0
CC(C)/C=C/CN1CCN(CCCc2ccccc2)C(CCO)C1 (configuration not stated)	17	34*	0	1%	1
Cn1cc(C2=C(c3ccc(Cl)cc3Cl)C(=O)NC2=O)c2ccccc21	-10	5	48*	?	24
CCOC(=O)[C@@H](C)N(C(=O)OC(C)(C)C)S(=O)(=O)N(Cc1ccccc1)[C@H](C(=O)OC)C(C)C	19	nt	nt	-7%	-1
O=C(NC1CCCCC1)[C@@H]1CC=C[C@@H]2CCN(Cc3ccc(Cl)c(Cl)c3)C(=O)[C@@H]21	nt	nt	nt	nt	-1
COC(=O)c1ccc(CSc2nc3ccc(S(N)(=O)=O)cc3[nH]2)cc1	4	36*	1	4%	-1
